This passage reports max activation and Potency results from PubChem BioAssay (Tox21).

SMILES strings stand for the structures. Several values for one entry are separate records, joined by “and”; a condition that tells them apart may be missing. Equal values may be shown once. Records with an inconclusive call do not appear. Activity calls are given as the source filed them. The call rests on the fitted dose curve; in most records, active means well fitted activation curve with a large enough effect in the repeat runs; inconclusive means weak or mixed curves; inactive means no such curve, though single readings can be large or run the other way.
On the % scale 0 is the no-effect control and ±100 the full control effect; potency means the concentration at half of the fitted maximal effect.

Chain of Nuclear receptor subfamily 1 group I member 2 (Rattus norvegicus) (Q9R1A7 whole entry, looked up): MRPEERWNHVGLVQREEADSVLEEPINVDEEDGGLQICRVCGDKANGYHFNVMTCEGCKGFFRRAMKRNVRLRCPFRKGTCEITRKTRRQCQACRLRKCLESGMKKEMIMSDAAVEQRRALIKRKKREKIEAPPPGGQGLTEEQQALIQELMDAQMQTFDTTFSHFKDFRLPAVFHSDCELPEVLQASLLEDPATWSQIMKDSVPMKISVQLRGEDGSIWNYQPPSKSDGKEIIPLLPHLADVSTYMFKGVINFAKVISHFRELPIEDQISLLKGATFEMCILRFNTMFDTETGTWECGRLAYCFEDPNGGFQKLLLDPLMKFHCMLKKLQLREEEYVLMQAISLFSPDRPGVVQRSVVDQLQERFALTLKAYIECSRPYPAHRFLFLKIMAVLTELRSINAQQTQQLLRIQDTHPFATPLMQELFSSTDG

This experiment has as its target Nuclear receptor subfamily 1 group I member 2 (Rattus norvegicus) (UniProt Q9R1A7). Nature of the experiment: Rat pregnane X receptor (rPXR) activation by small molecules, qHTS assay (AID 1346983). Further: nearly all actives have a fitted effect of over 20% in size. Particulars: rPXR luciferase reporter cells, One-Glo luminescence, 24 h; max activation: active compounds read high. The text has this:
National Center for Advancing Translational Sciences [NCATS] NIH Chemical Genomics Center [NCGC] U.S. Environmental Protection Agency [EPA] National Institutes of Environmental Health Sciences [NIEHS] National Toxicology Program [NTP] Assay overview: The Pregnane X receptor (PXR), a ligand activated nuclear receptor plays a critical role in the regulation of genes involved in drug metabolism and transporters. PXR binds xenobiotics and when compounds interact with PXR produces enhanced expression of CYP3A genes. In humans PXR activation and CYP3A4 induction can be problematic due to their interactions with co-medicated drugs and decrease their efficacy or increase their own metabolism. However, there are known species-specific differences with regard to PXR activation that should be taken into account when animal PXR data are extrapolated to humans. A cell based rat PXR (rPXR) assay (developed by Puracyp, Inc., CA) was used to assess the activation of rPXR.
Assay Protocol Summary: rPXR cells were dispensed at 2,000 per well in 5uL of assay medium into white, solid-bottom 1536-well plates using a Multidrop Combi dispenser (Thermo Scientific). The assay plates were incubated at 37 C for 5hr before transferring 23 nL of test compounds dissolved in DMSO and positive control via Pintool station (Wako). The assay plates were incubated at 37 C for 24 hr. Then 5ul One-Glo assay reagent (Promega) was added to each plate by a Flying Reagent Dispenser (FRD, Aurora Discovery) and following 30 min incubation at room temperature, luciferase activity was quantified on a ViewLux plate reader (Perkin Elmer).
In general terms: In qHTS, concentration-response curves come from the screen itself.
For the compound `O=C(Nc1ccc(Cl)cc1)Nc1ccc(Cl)c(Cl)c1`, the max activation is -13.1% (inactive).
On the same count and under the same terms, to `CN(C)C(=N)N=C(N)N` belongs -2.9% (inactive).
With `O=C(/C=C/c1ccccc1)OCc1ccccc1`, the max activation is -0.887% (inactive).
On to `C#C[C@]1(O)CC[C@H]2[C@@H]3CCc4cc(OC)ccc4[C@H]3CC[C@@]21C`, for which the max activation is 4.03% (inactive).
For the compound `C#C[C@]1(O)CC[C@H]2[C@@H]3CCC4=Cc5oncc5C[C@]4(C)[C@H]3CC[C@@]21C`, the Potency is 7.94 µM (active).
Turning to `COc1ccc(C(=O)CC(=O)c2ccc(C(C)(C)C)cc2)cc1`, the max activation was -2.2% (inactive).
The same measure, in the same setting: then `O=CCCCC=O`, with 4.17% (inactive); and `Cc1c(C(N)=O)cc([N+](=O)[O-])cc1[N+](=O)[O-]`, with 0.724% (inactive); and `COc1cccc2c1C(=O)c1c(O)c3c(c(O)c1C2=O)C[C@@](O)(C(=O)CO)C[C@@H]3O[C@H]1C[C@H](N)[C@H](O)[C@H](C)O1`, with -0.0344% (inactive) and 3.76% (inactive).
Consider `CC1=CCC(C(C)(C)O)CC1` (stereo not drawn), for which the max activation was -1.16% (inactive).
The same measure, in the same setting: to `CN1C(C(=O)Nc2ccccn2)=C(O)c2ccccc2S1(=O)=O` belongs -2.52% (inactive).
On the same count and under the same terms, to `O=C(COc1ccc(Cl)cc1)N1CCN(Cc2ccc3c(c2)OCO3)CC1` belongs 0.0978% (inactive); to `O=P(O)(O)O`, -4.8% (inactive); to `C[Si](C)(C)O[Si](C)(C)C`, -1.76% (inactive).
In the case of `C[C@]12CCC(=O)C=C1CC[C@@H]1[C@@H]2C(=O)C[C@@]2(C)[C@H]1CC[C@]2(O)C(=O)CO`, the max activation was 0.346% (inactive).
Same read-out and setting: then `CC(C)(C)NC(=O)[C@H]1CC[C@H]2[C@@H]3CC[C@H]4NC(=O)C=C[C@]4(C)[C@H]3CC[C@]12C`, with -2.95% (inactive); and `C=C(C)C1CC=C(C)CC1` (stereo not drawn), with -4.17% (inactive); and `Nc1ncnc2nc[nH]c12`, with 0.861% (inactive).
`Cc1cccc(N(C)C(=S)Oc2ccc3ccccc3c2)c1`: the max activation is 2.58% (inactive).
Same read-out and setting: then `O=C1c2cccc(O)c2C(=O)c2c(O)cccc21`, with -1.61% (inactive).
Same read-out and setting: to `COc1ccc(OC)c(C(O)CNC(=O)CN)c1` (stereo not drawn) belongs 1.02% (inactive); to `OC[C@H]1O[C@@H]2O[C@H]3[C@H](O)[C@@H](O)[C@@H](O[C@H]4[C@H](O)[C@@H](O)[C@@H](O[C@H]5[C@H](O)[C@@H](O)[C@@H](O[C@H]6[C@H](O)[C@@H](O)[C@@H](O[C@H]7[C@H](O)[C@@H](O)[C@@H](O[C@H]8[C@H](O)[C@@H](O)[C@@H](O[C@H]1[C@H](O)[C@H]2O)O[C@@H]8CO)O[C@@H]7CO)O[C@@H]6CO)O[C@@H]5CO)O[C@@H]4CO)O[C@@H]3CO`, -2.34% (inactive).
Still for that read-out and setting: then `Cc1ncc[nH]1`, with 1.32% (inactive); and `CCCC(=O)O`, with -1.54% (inactive); and `Cc1cc2nc3c(=O)[nH]c(=O)nc-3n(C[C@H](O)[C@H](O)[C@H](O)CO)c2cc1C`, with -0.456% (inactive).
`O=S(=O)(O)c1ccc(O)cc1`: the max activation is -1.73% (inactive).
Turning to `CN(C)CCN(Cc1cccs1)c1ccccn1`, the max activation was -1.17% (inactive).
On to `Nc1ncn([C@@H]2O[C@H](CO)[C@@H](O)[C@H]2O)c(=O)n1`, for which the max activation was -11.1% (inactive).
The same measure, in the same setting: then `CC(=O)Oc1ccccc1C(=O)Nc1ncc([N+](=O)[O-])s1`, with -18.4% (inactive).
Take `CC(C)Oc1ccc2c(=O)c(-c3ccccc3)coc2c1`: the Potency was 0.316 µM (active).
As for `CCCCC(CC)COC(=O)c1ccc(N(C)C)cc1` (stereo not drawn), the max activation was -1.01% (inactive).
With `Nc1ccc(S(=O)(=O)Nc2cnc3ccccc3n2)cc1`, the max activation was 6.27% (inactive).
On the same count and under the same terms, then `Cc1[nH]c(=O)c(C#N)cc1-c1ccncc1`, with 1.02% (inactive).
